Results taken from ChEMBL document CHEMBL3988442, “University of Dundee, Small-Polar-MMV Screening Library” (2021).
The whole screen tested about 38,000 compounds, of which about 1,200 (3.2%) showed an effect of 50% or more. The median lay at about -58%. The full list was thinned out, with strong results kept by preference.

System: Plasmodium falciparum
Test: Calibr Malaria Delayed Death Assay SOP
Format: functional, organism-based
Parameters: scale not given: in the data most compounds retested in dose-response had high values
Conditions: concentration 4.99e-06 (unit not given; other assays of the set use mol/L)

SMILES | Percent Effect [%]
O=C(NCc1nnc2n1CCCC2)c1cn(-c2ccccc2)nn1 | -72.42
O=C(O)C(F)(F)F.O=C(O)C(F)(F)F.c1cnc(N2CC3(CCN(Cc4ccncc4)C3)C2)nc1 | -113.7
Cl.O=C1NC2(CCNCC2)CC1c1ccccc1 (stereo not given) | -140.8
CC(C)[C@@H]1CN(S(=O)(=O)c2cccc(C(=O)O)c2)C[C@H]1N(C)C | -75.82
CN(C)CC1(O)CCN(S(=O)(=O)c2cccc(F)c2)C1 (stereo not given) | 65.12
CN(C)CCn1c(=O)n(C)c(=O)c2ccccc21.Cl | -12.02
Cc1nc(CNC(=O)Nc2cc(C(F)(F)F)c[nH]c2=O)cs1 | -139.2
CCC(CO)N(Cc1cccs1)C(=O)CNS(=O)(=O)c1cccs1 (stereo not given) | -105.8
O=C(COc1coc(CN2CCCCC2)cc1=O)Nc1cccc(Cl)c1 | -36.85
Cc1ccccc1CN1CCC2(CCCN2C(=O)C(C)C)CC1 | -62.94
CN1CCN(c2ccc(Cl)cc2NC(=O)c2ccco2)CC1 | 41.12
Cc1c(Cl)cccc1S(=O)(=O)N1CCC2(CC1)OCCS2 | -126
FC1(F)CCNCC12CCN(c1ncccn1)C2 (stereo not given) | 17.29
Cc1cnc(CN(C)C2CCN(Cc3nc4c(F)cccc4[nH]3)C2)o1 (stereo not given) | -76.29
O=C(N1CCc2ccccc2CC1)C1(O)Cc2ccccc2C1 | 56.27
CC(C)C[C@H](NC(=O)Cn1ccc2c(Cl)cccc21)C(=O)O | -50.44
COCCOCC(=O)Nc1ccccc1F | -49.03
Cc1nc(NC2CCN(C(=O)C3CC3)CC2)c2cnn(C)c2n1 | -160.6
COCCOc1ccccc1CNCC1COC2(CCCC2)O1 (stereo not given) | 73.59
Cn1cccc1C(O)CNC(=O)COc1ccc(Cl)cc1Cl (stereo not given) | -33.74
Cc1cnc(CN2CCN(c3ccnc(-c4ccccc4)n3)CC2)cn1 | -117.9
Cn1cccc1C(=O)N1CCn2nnc(COc3cccnc3)c2C1.O=C(O)C(F)(F)F | -3.271
O=C(O)c1coc(COc2cccc3cnccc23)n1 | -75.43
CN(C)CCCNCC1CCOC(C)(C)C1 (stereo not given) | 16.23
Cn1nc(-c2ccccc2)c(Cl)c1C(=O)O | 13.43

SMILES | Percent Effect [%]
COc1ccc(-c2ccc(C(=O)N3CCC[C@@H]3CO)o2)cc1 | -98.07
CN(Cc1nnc(C2CC2)n1C)S(=O)(=O)c1ccccc1F | -15.64
Cc1cc(-c2cnn(CCNC(=O)CCn3cccn3)c2C2CC2)on1 | -69.32
CN1CCC(N(C)C(=O)Nc2ccc(Cl)cc2)CC1 | -68.4
CC(C)N1CCCC2(CCN(c3nccc(C(F)(F)F)n3)C2)C1=O (stereo not given) | -74.1
CCC[C@@H]1CN(C(=O)c2ccccc2C(C)=O)C[C@H]1N(C)C | -122.5
Cc1cnn(CC2CN(Cc3nc(C4CC4)no3)CCO2)c1 (stereo not given) | -0.1422
CC(=O)N1C[C@H](NS(=O)(=O)c2cccc(Cl)c2)[C@@H](C(C)C)C1 | -122
FC(F)(F)Oc1cccc(CNC[C@H]2Cn3ccnc3CO2)c1 | -105.1
CCN1CCN(c2ccc(F)cc2C(C)NCc2ccccn2)CC1 (stereo not given) | 85.11
CC(=O)Nc1ccc(CNCc2cccnc2N(C)C)cc1 | -87.09
CCCc1nc(N2CCSCC2)c2c(n1)c(C)nn2CC | -63.17
CC(c1ccc(F)cc1F)N1CCN(Cc2nccn2C)CC1 (stereo not given) | -23.71
CCOc1ncccc1C(=O)N1CCCC1Cn1cc(C)cn1 (stereo not given) | -83.81
Cc1nc2c(c(N(C)C)n1)CCN(C(=O)c1ccc(N)nc1)C2 | -40.57
CN(Cc1cccnc1)[C@@H]1CN(Cc2ccccn2)[C@@H]2CCCO[C@H]12 | 50.75
O=C(Cc1ccncc1)N1CCC2(CC1)CC(c1ccccc1)CO2.O=C(O)C(F)(F)F (stereo not given) | -32.94
N#CCCN(CCC#N)Cc1ccc(Br)c2cccnc12 | -154.3
C[C@@H]1CN(c2nc3c(cc2C(N)=O)CCC3)C[C@@]1(O)C1CCC1 | -102.5
Cn1cc(CNC(=O)C2CCCN(Cc3cccc(F)c3)C2)cn1 (stereo not given) | -63.48
NC(=O)C1CCN(c2nccc(-c3c[nH]nc3C3CCCCC3)n2)CC1 | 12.3
Cc1nc(C2CCCN2CCCn2c(=O)oc3ccccc32)no1 (stereo not given) | -48.08
Cc1cc(C)cc(CN2C[C@H]3COC[C@H](N4CCN(C)CC4)[C@H]3C2)c1.O=C(O)C(F)(F)F.O=C(O)C(F)(F)F.O=C(O)C(F)(F)F | 93.63
c1ccc(-n2cnnc2CCCN2CCOCC2)cc1 | -26.23
O=C(NC1CCCN(CCCc2ccccc2)C1)C1=CCCCC1 (stereo not given) | -1.379

SMILES | Percent Effect [%]
COc1ccc(Br)c(NC(=O)NCc2cnn(C)c2)c1 | -45
Cc1ccc(C)c(S(=O)(=O)NC(=O)c2cccc3c2OCCO3)c1 | -117.7
Cc1nc(-c2nnc[nH]2)sc1C(=O)N1CCCC1c1cccs1 (stereo not given) | -86.12
CCc1cnc(N)nc1NCCCn1nc(C)nc1C | -48.25
Nc1nc2c(c(NC(=O)Nc3cccc(Cl)c3)n1)CCCC2 | -1.173
CC(C)Nc1nc(-c2ccccc2)nc2c1CCN(C(=O)C1CC1)CC2.O=C(O)C(F)(F)F | 24.24
CC(C)(C)c1nccc(N2CCC(OCCN3CCCCC3)C2)n1 (stereo not given) | 62.36
CC(C)[C@@H]1CN(Cc2ccccn2)C[C@H]1NS(=O)(=O)N(C)C | -49.07
Cc1c(C(=O)N2CCCC(O)(CN(C)C)CC2)c2cc(O)ccc2n1C (stereo not given) | -101.4
Cc1noc(C)c1CN1C(=O)[C@H]2CC[C@@H]1CN(Cc1cccc(O)c1)C2 | -156.5
CC(=O)c1c(C)nn(CC(=O)Nc2ccc(Br)cc2)c1C | 66.34
CC(C)(C)OCC1CN(CC2CC2)S(=O)(=O)c2cnccc2O1 (stereo not given) | -18.82
Cn1c(=O)oc2cc(S(=O)(=O)N3CCC(c4ccccc4)C3)c(Cl)cc21 (stereo not given) | -8.531
N#Cc1cccc(OCCN2CCCC2C(=O)Nc2nccs2)c1 (stereo not given) | -33.68
Cc1cnn(CCNCc2ccc(OCc3cscn3)cc2)c1 | -21.22
COC1CN(C(=O)Cc2cccs2)CCC(=O)N(C)c2ccccc21 (stereo not given) | -19.51
Cc1cc(=O)n2nc(Oc3cccc(I)c3)sc2n1 | 55.78
Cc1c(C(=O)NCCCC(N)=O)sc2ccc(F)cc12 | -72.75
COCCN(Cc1ccccc1Cl)c1nc(CCN)nc2ccccc12 | 89.02
Cc1ccc(OCC(C)NS(=O)(=O)Cc2ccon2)cc1 (stereo not given) | -50.51
CCOCCC(=O)N1CCN(CC(C)O)CC1 (stereo not given) | -101.9
CCNC(=O)C1CCN(c2cc(-c3ccccc3)nc3ccnn23)C1 (stereo not given) | -30.81
COc1ccccc1CN(Cc1cccc(C)c1)C(=O)[C@@H](N)CC(=O)O | -17.66
C[C@]1(O)CN(Cc2ncc[nH]2)CC[C@@H]1Oc1cccc(F)c1 | -12.82
O=C1CCCN1Cc1ncn2c1CN(C(=O)C1CC=CC1)CCC2 | -7.909

SMILES | Percent Effect [%]
C1CCC(CO[C@@H]2CC[C@H]3[C@H]2OCCN3CC2CCOCC2)C1.O=C(O)C(F)(F)F | -55.18
O=C(C1CCOCC1)N1CCC2(CCN(Cc3nccs3)CC2)CC1.O=C(O)C(F)(F)F | -69.08
CO[C@H]1CN(C(=O)OC(C)(C)C)CC1NCc1cc[nH]c1 (stereo not given in full) | -107.9
CC1CCCN(C(=O)CNC(=O)c2ccoc2)C1 (stereo not given) | -96.13
CCC(NC(N)=O)c1ccccc1OCC(=O)N1CCCC1 (stereo not given) | -42
Cc1ccc(CN2C[C@@H]3CCCO[C@@H]3[C@H](N(C)Cc3ccco3)C2)s1.O=C(O)C(F)(F)F.O=C(O)C(F)(F)F | 73.4
O=C(NC1CCN(CC2CC2)C1)c1ccc(C(=O)c2cc[nH]c2)cc1 (stereo not given) | -13.77
Cc1ccccc1C1(CN)CCOCC1 | 37.02
CC1CCC(NS(=O)(=O)CC(=O)NCC2CCC2)CC1 (stereo not given) | -74.87
COCC(=O)Nc1ccnn1-c1ccc(Cl)cc1 | 67.79
COc1ccc(C(C)N2CCC(CO)CC2)cc1Cl (stereo not given) | -19.12
CC(C)(C)OC(=O)N1CCN(C(=O)c2cnn3c2OCCC3)CC1 | -73.8
FC(F)Oc1ccccc1CN1CCCC(c2nccn2CC2CC2)C1 (stereo not given) | 86.3
Cc1cnn(CCNCc2csc(COc3ccccc3)n2)c1 | 42.25
CC1CCN(c2nc3ncc4c(c3c(=O)[nH]2)CC(C)(C)CC4=O)CC1 | -163.1
COCCN1CCC2(CC1)CC(OCC1CC1)c1ccc(C)cc12 (stereo not given) | 40.12
CCn1cc(-c2n[nH]c(=O)n2-c2ccc3c(c2)OCO3)c(C)n1 | -101.4
COc1cc(-c2cc(=O)[nH]cn2)cc(OC)c1OC | -8.244
Cc1n[nH]c(C)c1CNc1nc(-c2ccco2)nc2c1CCNCC2 | 17
O=C(O)C(F)(F)F.c1ccc(NC[C@@H]2CCC[C@@H]3CN(c4ncccn4)C[C@@H]32)nc1 | 71.6
COc1ccc(C[C@@H]2CC[C@H](CN(C)C3CCN(C)CC3)O2)cc1 | 49.48
c1cc(CNCCc2cn3ccccc3n2)c2c(c1)OCCCO2 | -61.04
CC(=O)c1cccc(OCc2cc(C(=O)N3CCCCO3)n[nH]2)c1 | -55.13
CCN(c1ccsc1C(=O)N1CCSCC1)S(=O)(=O)c1ccc(Cl)cc1 | -33.89
Cc1nc2ccccc2nc1CN1CCCC1c1c(C)nn(C)c1C (stereo not given) | 56.82
